# Source: PubChem BioAssay (NCI)
# This is part of a sample that, as a whole, favours compounds with a hit. Of some 79,000 tested, about 15% had one in any assay. A number with no mark means an inactive call. Active and inactive are the calls of the source. Rule as the data show it: active = growth inhibition above about 70%; inactive = the rest.
# Test: NCI Yeast Anticancer Drug Screen. Data for the cln2 rad14 strain (AID 165);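 also: 0% = growth equal to vehicle treated cultures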
# Settings: S. cerevisiae cln2 rad14 strain, at 5.0 µM (retest, dose inferred, filed as 0.5), active compounds read high
# Summary of the method: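 The screen exposed genetically defined yeast (cln2 rad14) to test compounds and scored growth inhibition relative to vehicle-treated controls.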
row,SMILES,growth inhibition
1,COc1ccc2c(Cc3cc(Cl)ccc3O)cncc2c1O,3%
2,Cc1ccc(NNC2=NC(=S)NC(=O)C2)cc1,-8%
3,CC#CC(=O)Nc1ccccc1CC(c1c[nH]c2ccccc12)c1c[nH]c2ccccc12,19%
4,COC(=O)c1c2oc3c(C(=O)OC)cccc3nc-2cc(N)c1=O,-5%
5,CCCCCC(=O)NNc1ccccc1,0%
6,CN(C)CCNc1ccc2nnn3c4ccc(O)cc4c(=O)c1c23,19%
7,COc1ccc2c(c1)C(=O)C[C@@H]1[C@](C)(C#N)CCC[C@]21C,5%
8,CCC(=O)c1cc2ccccc2c2ccccc12,-3%
9,O=C1OCCCOC(=O)c2cc(ccc2O)OCC#CC#CCOc2ccc(O)c1c2,4%
10,Nc1nc(Cl)cc(NCC2(CO)CC(CCCc3ccccc3)C2)n1 (configuration not stated),13%
11,NNC(=S)Nc1ccccc1,5%
12,CCOC(=O)c1ccc(N=Cc2cc(Cl)cc(Cl)c2O)cc1,37%
13,CC(C(=O)N1C(=O)N(C(=O)C(C)C(O)c2ccccc2)C(c2ccccc2)C1c1ccccc1)C(O)c1ccccc1 (configuration not stated),29%
14,CC(C)(C)CC(C)(C)N[P+](NC(C)(C)CC(C)(C)C)(NC(C)(C)CC(C)(C)C)NC(C)(C)CC(C)(C)C,84% (active)
15,C/C(=N\NC(=S)N1CCCC1)c1cnccn1,74% (active)
16,N=C(N)c1ccc(OCCCCOc2ccc(N)cc2Cl)cc1,-2%
17,CCCCCC(CN(C)C)C(O)/C=C\c1ccccc1 (configuration not stated),-1%
